Screening data: PubChem BioAssay, National Center for Advancing Translational Sciences (NCATS)
FEN1 inhibitor: blocks human flap endonuclease 1; Potency, µM (titrated, usually from 114 µM), actives largely listed as inhibitors; Recombinant FEN1 flap cleavage, fluorescence, 15 min; 390,000 compounds, 0.35% hits; AID 588795; note: nearly all actives have a fitted effect of over 65% in size
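Reaction started by adding substrate (50 nM final) to 10 nM enzyme after 15 min room-temperature compound preincubation. Reads at 0 and 15 min, with data normalized and fitted to a four-parameter Hill equation.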
POLH inh: inhibitors of human DNA polymerase eta; Q9Y253; recombinant Pol eta, fluorescent DNA replication assay; Potency, µM (series often up to 114 µM), actives largely listed as inhibitors; 390,000 compounds, 1.2% hits
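Pol eta at 10 nM preincubated with compounds 15 min at room temperature; reaction started with fluorescent substrate (50 nM final) and read kinetically at 0 and 10 min.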
POLI inh: inhibitors of human DNA polymerase iota; Q9UNA4; Pol iota fluorescent replication assay, 10 min; Potency, µM (doses to about 115 µM), actives largely listed as inhibitors; 390,000 compounds, 1% hits; AID 588590
Target sequence (Q9UNA4 whole entry, looked up): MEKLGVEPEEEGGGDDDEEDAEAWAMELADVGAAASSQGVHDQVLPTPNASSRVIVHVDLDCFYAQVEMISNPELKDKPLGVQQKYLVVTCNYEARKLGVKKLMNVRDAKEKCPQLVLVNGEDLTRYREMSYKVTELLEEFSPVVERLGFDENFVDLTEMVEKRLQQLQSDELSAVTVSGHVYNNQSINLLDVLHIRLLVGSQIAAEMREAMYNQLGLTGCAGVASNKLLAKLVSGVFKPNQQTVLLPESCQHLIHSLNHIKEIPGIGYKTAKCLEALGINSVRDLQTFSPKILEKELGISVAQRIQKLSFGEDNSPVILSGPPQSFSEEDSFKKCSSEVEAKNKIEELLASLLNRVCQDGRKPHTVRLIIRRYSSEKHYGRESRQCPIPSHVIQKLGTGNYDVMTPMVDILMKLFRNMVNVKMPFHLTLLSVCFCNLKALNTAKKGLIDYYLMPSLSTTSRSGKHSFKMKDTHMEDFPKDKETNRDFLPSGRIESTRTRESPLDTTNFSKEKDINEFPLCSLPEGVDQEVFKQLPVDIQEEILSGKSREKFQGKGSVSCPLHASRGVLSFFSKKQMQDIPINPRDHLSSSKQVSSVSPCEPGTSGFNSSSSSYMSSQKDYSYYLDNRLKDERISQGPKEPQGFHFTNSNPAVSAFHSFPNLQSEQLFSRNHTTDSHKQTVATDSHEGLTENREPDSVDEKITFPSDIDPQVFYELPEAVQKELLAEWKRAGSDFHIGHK
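Fluorescent replication assay read twice, at 0 min and 10 min after adding 50 nM (final) substrate. Enzyme (10 nM) and compounds were first incubated 15 min at room temperature; enzyme-free buffer wells were negative controls.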
TDP1 block: blocks human tyrosyl-DNA phosphodiesterase 1 | Q9NUW8 | recombinant TDP1, AlphaScreen DNA substrate cleavage | Potency, µM (top dose mostly 130 µM), usual class: inhibitors | 350,000 compounds, 0.28% hits; note: nearly all actives have a fitted effect of over 40% in size
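Recombinant E. coli-expressed Tdp1 (1 nM) preincubated with compound 15 min at RT, then 5'-biotin/3'-phosphotyrosine-FITC DNA substrate (15 nM) added for 5 min. AlphaScreen beads (10 ug/ml) added, 10 min RT; tyrosine-FITC cleavage read as signal loss.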
POLK inh: blocks human DNA polymerase kappa activity; 400,000 compounds, 0.53% hits; purified Pol kappa, fluorescent DNA synthesis assay, 10 min; Potency, µM (highest dose often 107 µM), hits mostly inhibitors
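10 nM Pol kappa preincubated 15 min at room temperature with compounds, then reaction started with substrate at 50 nM final. Fluorescence read kinetically at 0 and 10 min; buffer-only wells served as negative control.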
Pol beta inh: inhibitors of human DNA polymerase beta. P06746. Pol beta primer extension/strand displacement, fluorescence kinetic. Potency, µM (titrated, usually from 114 µM), usual class: inhibitors. 340,000 compounds, 1.3% hits. AID 485314
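Values derive from four-parameter Hill fits of normalized kinetic data: reads at 0 and 10 min following addition of 50 nM substrate to 10 nM Pol beta preincubated 15 min with compound.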
Hits are given with their value; n = inactive; u = inconclusive; x = no result given; ! = not active in a repeat; [ ] = remark or other dose. The list is not random: actives were taken first. Their share in the collection is about 2.4%. Calls come from the whole dose curve; as a rule, active = well fitted curve in the direction sought with a large enough effect; inconclusive = small, poorly fitted or top-dose-only effect, or another doubt; inactive = no such curve, though single readings can be large; an effect the other way counts as inactive or inconclusive.

SMILES	FEN1 inhibitor	POLH inh	POLI inh	TDP1 block	POLK inh	Pol beta inh
COc1cccc(NC(=O)Cn2c(=O)n(CCCCC(=O)NCCc3ccccc3)c(=O)c3ccccc32)c1	n	n	n	n	n	n
COc1cc(/C=N/NC(=O)c2cc(-c3ccco3)nc3ccccc23)cc(OC)c1O	n	u	45µM	n	u	50µM
COCCNC(=O)c1c(N)n(CCC2=CCCCC2)c2nc3ccccc3nc12	n	n	n	n	n	n
COc1ccc2nc3sc(C(=O)N4CCN(c5ccccc5)CC4)cc3cc2c1	n	n	n	n	n	n
COC(=O)C/C=C\[C@@H](C)[C@@H](/C=N\O[C@@H]1O[C@H](COC(C)=O)[C@H](OC(C)=O)[C@H](OC(C)=O)[C@H]1OC(C)=O)OC	x	x	x	n[21 µM]	x	x
O=C(CSc1ncnc2nc[nH]c12)Nc1nnc(SCc2ccc(Cl)c(Cl)c2)s1	n	u	u	n	n	40µM
COc1ccccc1C(=O)Nc1sc(C(=O)N2CCCC2)c(C)c1C#N	n	n	n	n	n	n
Cc1ccc2oc(NC3=NC4(CCCC4)C4=C(CCCC4=O)N3)nc2c1	x	x	x	n	x	x
CCOc1cccc(=O)c2c(C)n(Cc3ccco3)c(C)c12	n	n	n	n	n	25µM
Cc1cccc(-c2nc3c4ccccc4nc(NCc4ccccc4Cl)n3n2)c1	n	n	n	n	n	n
COc1cccc(Cn2cccc(NC(=O)NCc3ccccc3)c2=O)c1	n	n	n	x	n	n
Cc1nc2sc3c(c2c(=O)[nH]1)CCC3	n	n	n	n	n	n
Cc1ccsc1/C=N/N=C/c1sccc1C	n	n	n	x	n	n
O=C(Nc1ccccc1F)c1coc(=O)c(Br)c1	u	79µM	28µM	20µM	32µM	13µM
CCCn1nc([N+](=O)[O-])c(C(C#N)c2nc3ccccc3o2)c(Cl)c1=O (stereo not given)	n	22µM	u	n	n	n
COC/C=C/C1=CC2=CC(=O)C(C)(OC(=O)c3cnc4ccccc4n3)C(=O)C2=CN1c1ccc(CO)cc1 (stereo not given)	x	x	x	x	x	1.8µM
O=S(=O)(c1ccc(Cl)s1)N1CCCCC1	n	n	n	n	n	n
O=C(COC(=O)c1cc(-c2ccco2)nc2ccccc12)NCc1ccc2c(c1)OCO2	n	u	n	n	n	28µM
Cn1cc(C(=O)NCCN2CCN(c3cccc(Cl)c3)CC2)c2c3ccccc3n(C)c2c1=O	n	u	100µM	n	u	n
COc1ccc(C(=O)Nc2nc(C)cs2)cc1S(=O)(=O)N1CCOCC1	x	n	x	x	x	x
Cc1ccc(CN2c3ccccc3-c3nc(SCC(=O)Nc4c(C)cc(C)cc4C)ncc3S2(=O)=O)cc1	n	n	n	n	n	u
S=c1[nH]nc(-c2ccc(Cl)cc2)n1/N=C/C=C/c1ccco1	n	u	n	n	n	25µM
COC(=O)c1ccc(NC(=O)C(C)Sc2nc(=O)cc(N)n2CCc2ccccc2)cc1 (stereo not given)	n	n	n	n	n	n
Cc1nnc2ccc(-c3ccc(NS(=O)(=O)c4ccccc4[N+](=O)[O-])cc3)nn12	n	40µM	u	n	u	x
CN(Cc1cnc2nc(N)nc(N)c2n1)c1ccc(C(=O)N[C@@H](CCC(=O)O)C(=O)O)cc1	u	32µM!	32µM!	n	u	40µM
SMILES	FEN1 inhibitor	POLH inh	POLI inh	TDP1 block	POLK inh	Pol beta inh
CCOc1cccc(-c2nn3c(-c4ccco4)nnc3s2)c1	n	20µM	n	n	n	n
COc1c(O)cc2c(c1O)[C@@H]1O[C@H](CO)[C@@H](O)[C@H](O)[C@H]1OC2=O	n	n	n	x	n	n
COc1cccc(Oc2cc(NN3CCCCC3)c([N+](=O)[O-])cc2[N+](=O)[O-])c1OC	n	n	u	x	n	56µM
CNC(=O)COC(=O)/C=C/c1ccco1	n	n	n	n	n	n
O=C1/C(=C\c2ccco2)SC(=S)N1c1ccc(O)cc1	n	n	u	n	n	20µM
O=C(O)c1ccc(N=Cc2c(O)ccc3ccccc23)cc1	n	n	12.6µM	x	n	n
S=c1[nH]nc(-c2cc(-c3ccccc3)n[nH]2)n1/N=C/c1ccc(Cl)cc1	n	u	16µM	n	n	40µM
Cn1c(-c2ccc3nc(N)sc3c2)nc2cc(N)ccc21	56µM	u	32µM	u	71µM	20µM
CC(=O)Nc1cccc(-n2nnc(SCC(=O)Nc3ccc(F)c(Cl)c3)n2)c1	n	u	79.4µM	n	n	u
O=C(NCc1cccs1)c1cc(-c2ccncc2)nc2ccc(Br)cc12	x	x	x	n	x	40µM
CCSc1ccc2nnc(-c3cccs3)n2n1	n	n	n	n	n	n
O=C(NCc1cccc(Cl)c1)c1cnc(N2CCCCC2)c2ccccc12	n	n	n	n	n	n
Cc1ccc(OCC(=O)Nc2ccc3nc(SCC(=O)N4CCCC4)sc3c2)cc1	n	n	n	n	n	n
CC(=O)Nc1ccc(NC(=O)CSc2ccccn2)cc1	n	n	n	n	n	n
O=C(CSc1nnc(CNC(=O)c2c(F)cccc2Cl)o1)Nc1ccccc1F	n	n	n	n	n	n
CCOc1ccc(-c2cc3nc(C4CCN(C(=O)OC(C)(C)C)CC4)c(C(=O)Nc4ccc(C)cc4C)cn3n2)cc1	n	u	n	n	n	n
Cc1ccc(-c2csc3nc4c5ccccc5c(NCCCN(C)C)nn4c(=O)c23)cc1	20µM	n	n	n	n	n
CCc1ccc(OCCCSc2nc(-c3ccc(C(C)(C)C)cc3)nc3cc(=O)[nH]n23)cc1	u	x	u	n	n	18µM
COCCn1c(N)c(C(=O)OCc2ccccc2)c2nc3ccccc3nc21	n	n	20µM	n	n	n
O=C(O)c1c2cc(Br)ccc2nc2[nH]c(=O)[nH]c(=O)c12	n	n	n	x	n	x
O=C(Cn1cc(SCc2c(F)cccc2Cl)c2ccccc21)N1CCCC1	n	n	n	n	n	n
O=C(c1ccc2c(=O)n3c(nc2c1)CCCCC3)N1CCN(C(c2ccccc2)c2ccccc2)CC1	n	n	89µM	n	n	n
COc1ccc(S(=O)(=O)c2cnc3ccc(Cl)cc3c2N2CCCCC2C)cc1 (stereo not given)	n	n	n	n	n	n
O=C(Nc1nnc(Cc2ccccc2)s1)C1CCN(C(=O)c2cccs2)CC1	n	x	n	x	n	x
COc1ccc(COC(=O)c2c(C)nn(-c3ccccc3)c2Cl)cc1	n	n	n	56µM	n	n
CC1CCc2nc3ccc(S(=O)(=O)N4CCC(C(=O)NCc5ccccc5Cl)CC4)cc3c(C(=O)O)c2C1 (stereo not given)	n	u	50.1µM	n	u	39.8µM
CC1=C(C(=O)Nc2c(C)cc(C)cc2C)C2(CCN(C(C)C)CC2)OC1=O	n	n	n	n	n	n
CC1=CC(=O)C(C(C)=Nc2cccc(Cl)c2)C(=O)O1 (stereo not given)	n	n	n	x	n	x
